Some test systems named below: SR leukemia; RPMI-8226 leukemia; OVCAR-5 ovarian; OVCAR-4 ovarian; SK-OV-3 ovarian; IGROV1 ovarian; OVCAR-3 ovarian; HS 578T breast; NCI/ADR-RES ovarian; T-47D breast; BT-549 breast; MDA-MB-435 melanoma; SW-620 colon; HCT-116 colon; HCC-2998 colon; KM12 colon; MDA-MB-468 breast; MCF7 breast; OVCAR-8 ovarian.
Test in all cases: NCI-60 one-dose screen, 48 h (100 = growth as untreated, 0 = no growth, -100 = all killed)
What all share (conditions): 10 µM unless noted

Structures are written as SMILES. The panel holds about 83,000 compounds, 20% with a hit somewhere; the sample as a whole holds those more often.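 96-well plates, one dose, 48 hours. Percent growth reported; active if below 10.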 A number with no mark means an inactive call. Activity calls are given as the source filed them.

With `CCCSc1nc(Nc2ccc(S(N)(=O)=O)cc2)c(C#N)c(-c2cc(OC)c(OC)c(OC)c2)n1`, the growth with SR leukemia is 6.66% (active); in the assay with RPMI-8226 leukemia, 3.5% (active); in the assay with OVCAR-5 ovarian, 58.5%; in the assay with OVCAR-4 ovarian, 27.5%; in the assay with SK-OV-3 ovarian, 64.9%; in the assay with IGROV1 ovarian, 34.9%. The growth in the assay with OVCAR-3 ovarian is 24.6%; with HS 578T breast it was 30.7%; in the assay with NCI/ADR-RES ovarian it was 15.1%; with T-47D breast it was -11.4% (active); in the assay with BT-549 breast it was 16.5%; in the assay with MDA-MB-435 melanoma, 23%. The growth in the assay on SW-620 colon was 30%; in the assay on HCT-116 colon, 11.4%; in the assay on HCC-2998 colon it was 43.6%; in the assay on KM12 colon, 12.7%; in the assay with MDA-MB-468 breast it was 30.5%.

For `C#CCOc1cc(N(CC)CC)ccc1C(C(=O)NC(C)(C)C)N(C(=O)C1CCc2cc(F)ccc2O1)c1cc(C)cc(C)c1` (stereo not drawn), the growth with SR leukemia is 20.4%; in the assay on RPMI-8226 leukemia, 17.6%; in the assay on OVCAR-5 ovarian, 49.7%; in the assay on OVCAR-4 ovarian, 36.8%; with SK-OV-3 ovarian, 46.7%; with IGROV1 ovarian, 61.9%. Also, the growth with OVCAR-3 ovarian is 30.5%; with HS 578T breast, 53.7%; in the assay on NCI/ADR-RES ovarian it was 41.9%; in the assay with T-47D breast it was 18.8%; in the assay on BT-549 breast, 43.1%; in the assay with MDA-MB-435 melanoma it was 47.1%. The growth in the assay on SW-620 colon is 36.4%; with MCF7 breast, 14.9%; in the assay with HCT-116 colon, 11.4%; in the assay on HCC-2998 colon, 54.6%; in the assay on KM12 colon, 25.9%; in the assay on MDA-MB-468 breast it was 24.3%.

In the case of `COc1cc(CNC(=O)/C=C/c2ccc3c(c2)OCO3)ccc1OCc1cn(-c2ccc([N+](=O)[O-])cc2)nn1`, the growth with SR leukemia was 69.3%; with RPMI-8226 leukemia, 74.2%; with OVCAR-8 ovarian it was 90.5%; with OVCAR-5 ovarian, 97.7%; in the assay on OVCAR-4 ovarian, 75.7%; with SK-OV-3 ovarian, 99.3%. The growth in the assay with IGROV1 ovarian is 107%; in the assay on NCI/ADR-RES ovarian it was 86.7%; in the assay on T-47D breast, 65.5%; with BT-549 breast it was 71.9%; in the assay with MDA-MB-435 melanoma, 101%; in the assay with MCF7 breast, 81.8%. Further, the growth was 85.3% with HCT-116 colon, 104% in the assay with HCC-2998 colon, 100% with KM12 colon and 72.4% in the assay with MDA-MB-468 breast.

In the case of `CC(=O)c1cccc(NC(=O)CCC(=O)NS(=O)(=O)c2ccc(C)cc2)c1`, the growth is 99.3% in the assay on SR leukemia; 99.8% in the assay on RPMI-8226 leukemia; 106% with OVCAR-8 ovarian; 110% in the assay on OVCAR-5 ovarian; 118% with OVCAR-4 ovarian; 99.6% in the assay on SK-OV-3 ovarian. Further, the growth was 115% in the assay with IGROV1 ovarian; 111% in the assay with HS 578T breast; 112% with NCI/ADR-RES ovarian; 106% with T-47D breast; 107% in the assay with BT-549 breast; 112% in the assay with MDA-MB-435 melanoma. The growth with SW-620 colon was 111%; in the assay on HCT-116 colon, 101%; in the assay with HCC-2998 colon, 117%; in the assay with KM12 colon, 104%; in the assay on MDA-MB-468 breast, 122%.

For the compound `COc1cc(/C=C/C(=O)c2ccc(C)cc2)ccc1Oc1nc(Nc2ccc(F)cc2)nc(N(C)C)n1`, the growth in the assay with SR leukemia is 3.88% (active); with RPMI-8226 leukemia, -1.89% (active); with OVCAR-5 ovarian it was 79.1%; in the assay with OVCAR-4 ovarian, 39.4%; in the assay on SK-OV-3 ovarian, 79.4%; in the assay on IGROV1 ovarian, 57.8%. Further, the growth with OVCAR-3 ovarian was 52.4%; in the assay with HS 578T breast, 41.7%; in the assay on NCI/ADR-RES ovarian, 38.1%; in the assay on T-47D breast it was 15.4%; in the assay with BT-549 breast, -30.1% (active); in the assay with MDA-MB-435 melanoma, 53.9%. Besides, the growth in the assay on SW-620 colon is 6.82% (active); in the assay on MCF7 breast it was 11.9%; in the assay with HCT-116 colon, -80.3% (active); in the assay with HCC-2998 colon, 91.9%; in the assay with KM12 colon, 65.4%; with MDA-MB-468 breast, 40.1%.

For `O=C(NN1C(=O)/C(=C/C=C/c2ccc([N+](=O)[O-])o2)SC1=S)c1ccc(Cl)cc1`, the growth is 4.16% (active) in the assay on SR leukemia; -23.8% (active) with RPMI-8226 leukemia; -97.7% (active) in the assay with OVCAR-5 ovarian; -98.9% (active) in the assay with OVCAR-4 ovarian; -99.6% (active) with SK-OV-3 ovarian; -92.9% (active) with IGROV1 ovarian. Further, the growth in the assay with OVCAR-3 ovarian was -98% (active); in the assay on HS 578T breast, -18.4% (active); in the assay with NCI/ADR-RES ovarian it was -42.6% (active); in the assay with T-47D breast, -91.2% (active); in the assay on BT-549 breast, -91.1% (active); in the assay with MDA-MB-435 melanoma it was -86.2% (active). Also, the growth in the assay on SW-620 colon is -80.9% (active); in the assay with MCF7 breast it was -60% (active); with HCT-116 colon, -76.1% (active); with HCC-2998 colon it was -96.2% (active); in the assay with KM12 colon, -93% (active); with MDA-MB-468 breast, -85.9% (active).

As to `N#Cc1ccc(/C=N/NC(=O)c2[nH]c3ccc(Br)cc3c2-c2ccccc2)o1`, the growth with SR leukemia is 4.35% (active); in the assay on RPMI-8226 leukemia, 3.55% (active); with OVCAR-8 ovarian, -21.9% (active); in the assay on OVCAR-5 ovarian, 15.9%; with OVCAR-4 ovarian it was 35%; in the assay with SK-OV-3 ovarian it was 44%. Besides, the growth with IGROV1 ovarian was 13.9%; in the assay with NCI/ADR-RES ovarian, -40.9% (active); in the assay with T-47D breast it was 23.8%; in the assay with BT-549 breast, -7.06% (active); in the assay on MDA-MB-435 melanoma it was -3.87% (active); with MCF7 breast it was 7.95% (active). Also, the growth in the assay with HCT-116 colon is 1.43% (active); in the assay on HCC-2998 colon, -30.9% (active); with KM12 colon, 6.36% (active); with MDA-MB-468 breast, -13.6% (active).

Take `CCOC(=O)C1=C(N)N(c2ccccc2)C2=C(C(=O)CC(C)(C)C2)C1c1ccc([N+](=O)[O-])cc1` (stereo not drawn): the growth is 66.4% in the assay on SR leukemia; 82.6% with RPMI-8226 leukemia; 101% in the assay with OVCAR-5 ovarian; 97.3% with OVCAR-4 ovarian; 105% in the assay on SK-OV-3 ovarian; 108% in the assay on IGROV1 ovarian. In addition, the growth was 121% in the assay on OVCAR-3 ovarian; 100% in the assay with HS 578T breast; 98.2% in the assay with NCI/ADR-RES ovarian; 91.2% in the assay with T-47D breast; 102% in the assay with BT-549 breast; 102% with MDA-MB-435 melanoma. Moreover, the growth was 96.9% in the assay on SW-620 colon; 83.8% in the assay with MCF7 breast; 83.8% in the assay with HCT-116 colon; 100% in the assay on HCC-2998 colon; 99.5% with KM12 colon; 96.1% in the assay with MDA-MB-468 breast.

The values are drawn from PubChem BioAssay (NCI).
